Molecules are shown by their SMILES. About 3,300 (1.5%) of roughly 220,000 compounds were called active. The full list was thinned out, with actives kept by preference. Values without a mark were called inactive.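 Rule for the calls: active = compounds that cut the protein-peptide binding signal by more than 50% relative to plate controls in a single-dose test; inactive = the rest.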

The values that follow come from PubChem BioAssay AID1022 (Emory University Molecular Libraries Screening Center, 2008).

In the test the target is Induced myeloid leukemia cell differentiation protein Mcl-1 (Homo sapiens) (UniProt Q07820). As to the kind of experiment: Mcl-1/Noxa binding inhibitors, primary screen, biochemical, TR-FRET, 1536-well (AID 1022).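 Note: His-tagged Mcl-1 with rhodamine Noxa BH3 peptide and terbium anti-His antibody; 0% = Mcl-1 plus Noxa peptide wells and 100% = peptide-only wells.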 As to conditions: TR-FRET Mcl-1/Noxa peptide binding, 2 h; at 21.7 µM; hits give high values. On the technique in general: TR-FRET usually uses a lanthanide donor and a delayed reading to cut background.
Sequence of Induced myeloid leukemia cell differentiation protein Mcl-1 (Homo sapiens) (Q07820 whole entry, looked up): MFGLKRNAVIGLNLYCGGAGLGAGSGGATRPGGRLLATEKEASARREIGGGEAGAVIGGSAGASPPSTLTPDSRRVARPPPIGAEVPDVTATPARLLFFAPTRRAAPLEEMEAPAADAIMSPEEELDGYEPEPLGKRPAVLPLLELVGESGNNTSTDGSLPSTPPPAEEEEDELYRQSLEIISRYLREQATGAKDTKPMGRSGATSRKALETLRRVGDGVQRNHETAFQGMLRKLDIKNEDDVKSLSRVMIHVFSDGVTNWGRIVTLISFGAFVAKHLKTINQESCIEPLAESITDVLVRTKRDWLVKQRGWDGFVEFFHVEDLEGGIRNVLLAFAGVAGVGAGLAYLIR
Take `O=C(O)Cc1sc(-c2ccc(C(=O)O)cc2)nc1-c1ccccc1`: the inhibition is 15.3%. Turning to `Clc1ccc2nc(-c3ccccc3)nc(C(Cl)Cl)c2c1`, the inhibition was -22.1%. To `c1ccc(CSc2nnc(-c3ccco3)n2Cc2ccccc2)cc1` belongs 53% (active).

For `Nn1c(SCc2ccccc2)nnc1C1CCCCC1`, the inhibition was 19.7%. Take `O=C(Nc1n[nH]c(C(F)(F)F)n1)c1cccs1`: the inhibition is 1.44%.

As to `CC(=O)N/C(=C\c1ccc(F)cc1)C(=O)NC(Cc1ccccc1)C(=O)O` (configuration not stated), the inhibition is -9.17%. In the case of `COC(=O)CC1=NN(c2ccccc2)C(=O)C1`, the inhibition was 19.1%.

In the case of `S=c1[nH]nc(-c2cc(-c3ccccc3)n[nH]2)n1/N=C/c1c2ccccc2cc2ccccc12`, the inhibition was 79.6% (active). On to `Cn1c(SCC(=O)N2CCOCC2)nnc1-c1ccc2ncccc2c1`, for which the inhibition is -9.25%. `CC(C)(C)c1ccc(NC(=O)COC(=O)CCc2nc3ccccc3c(=O)[nH]2)cc1`: the inhibition was 0.96%. Next, `CCOc1ccc(-c2n[nH]c(=S)n2/N=C/c2cc3c(cc2[N+](=O)[O-])OCO3)cc1`: 48.5%. To `N#CC1=C(N)Oc2c(sc3ccccc23)C1c1ccco1` (configuration not stated) belongs 51.5% (active); to `COC(=O)c1nc(NC(=O)c2ccc(Cl)cc2)n[nH]1`, -8.02%.

Consider `Cc1ccc2cc(/C=N/Nc3ccc(C(=O)O)cc3)c(Cl)nc2c1`, for which the inhibition is 32.8%. `O=C(COC(=O)c1ccc(F)cc1F)Nc1ncccn1`: the inhibition was 65.1% (active). To `O=C(/C=C/c1ccccc1[N+](=O)[O-])OC1CCCCC1=O` (configuration not stated) belongs 5.64%; to `COc1ccc(NC2=CC(=S)NC(C)(C)C2)cc1`, 19.2%. Take `CCOC(=O)/C=C/CN(C(=O)OC(C)(C)C)S(=O)(=O)N1CC=CC1`: the inhibition was -18%. Next, `CCNC(=S)N1CCN(CCN=CC2=C(O)CC(C)(C)CC2=O)CC1`: 7.49%.

On to `CCOC(=O)CN(C(=O)COc1nc(-c2ccccc2)cc(C)c1C#N)c1ccc(F)cc1`, for which the inhibition was 7.27%.

In the case of `O=C(NC1CC1)c1ccc2c(c1)NC(=O)c1ccccc1S2`, the inhibition is -14.5%. To `O=C(NC(=O)N1CCSCC1)c1c(Cl)cccc1Cl` belongs 2.15%.

Consider `O=C(Nc1ccccc1)N1CCN(C2c3ccccc3-c3ccccc32)CC1`, for which the inhibition was -0.05%.

As to `NC1=NC(=O)S/C1=C\c1ccc(O)cc1`, the inhibition is 12.7%. Consider `O=C(O)c1ccc2c(c1)C(=O)N(NC(=O)c1ccc(O)cc1)C2=O`, for which the inhibition is 12.9%. Next, `Fc1ccccc1N=C1Nc2cccc3cccc1c23`: 16.1%; `O=C(O)/C=C/C(=O)NNc1ccc([N+](=O)[O-])cc1`: 54.4% (active); `CCCCSc1nnc2c(n1)OC=Nc1ccccc1-2`: 12.5%. Next, `N#CCC(=O)N/N=C/c1cn(Cc2ccc3ccccc3c2)c2ccccc12`: 27.9%; `O=C(CSc1ccccc1)Nc1nnc(/C=C/c2ccccc2)s1`: 9.47%.

Turning to `CCO[C@@H]1OC(C(=O)NC2CC2)=C[C@H](C)[C@H]1CCCO`, the inhibition was -4.75%. To `COc1ccc(S(=O)(=O)N(CC(=O)N/N=C/c2ccccc2C(=O)O)c2ccccc2OC)cc1` belongs 12.8%; to `CSc1nnc(SCc2nc3sc(C(=O)O)c(C)c3c(=O)[nH]2)s1`, 70.6% (active). With `CCCCN1C(=O)/C(=C/C=C2/C=Cc3ccccc3N2CC)SC1=S`, the inhibition is 25.9%. Next, `CCN(CC)N=Nc1cccc(NC(C)=O)c1`: 52.4% (active); `N/C(=N\OC(=O)CCn1cccc(C(F)(F)F)c1=O)c1ccc(OC(F)(F)F)cc1`: -5.59%; `c1ccc2sc(NN=C3CCCC3)nc2c1`: 5.28%. In the case of `O=C(Cn1cnc2cc([N+](=O)[O-])ccc2c1=O)NC(=O)NCc1ccccc1`, the inhibition was 53.5% (active). On to `O=C(COC(=O)C1CCCCC1)Nc1ccc([N+](=O)[O-])cc1`, for which the inhibition is -0.21%.

In the case of `CC(C)c1ccc2c(c1)c(SC(C)(C)C)c(CC(C)(C)C(=O)O)n2Cc1ccc(Cl)cc1`, the inhibition is 68.7% (active). To `O=C(Nc1ccc(N2CCOCC2)nc1)c1c(F)cccc1F` belongs 25.6%; to `COc1ccc2nc(Nc3nc(-c4ccncc4)cs3)sc2c1`, 43.5%. To `S=c1[nH]nc(-c2ccccc2)n1/N=C/c1c[nH]c2ccccc12` belongs 13.7%; to `O=C(CCc1ccccc1)Nc1cccc(-c2nnc(-c3ccco3)o2)c1`, 14.2%; to `CCN(CC)C(=O)C(=O)Nc1cccc(Br)c1`, -12.2%. Next, `O=C1Oc2ccccc2C(=O)/C1=C/c1ccccc1O`: 81.4% (active).

Turning to `CCOC(=O)C1=NN(c2ccc(Cl)cc2)/C(=C/C2=NCCc3cc(OC)c(OC)cc32)S1`, the inhibition was 1.42%. `COc1cc(C(=S)NC2CCCCC2)ccc1O`: the inhibition is 14.7%. To `COc1ccc(N2CCC(CNC(=S)Nc3c(C)cccc3C)C2)cc1` (configuration not stated) belongs 17.1%; to `Cc1nnc(SC(C(=O)c2ccccc2)c2ccccc2)[nH]c1=O` (configuration not stated), -5.97%; to `COc1cc(C(F)(F)F)nc2c(Br)c(C(C)(C)C)nn12`, 7.39%.

Turning to `Cc1ccc(C2C3=C(Nc4[nH]n(-c5ccccc5)c(=O)c42)c2ccccc2C3=O)cc1` (configuration not stated), the inhibition is 69% (active). With `CCCSc1nc2c(c(=O)n(C)c(=O)n2C)n1Cc1ccc(C)cc1`, the inhibition was -4.96%. In the case of `COc1ccc(CS(=O)/C(Cl)=C(/Cl)C(=O)Nc2ccc(OC)nc2)cc1` (configuration not stated), the inhibition was 43.3%. `CS(=O)(=O)c1ccc2c(c1)SC1=NC(=O)/C(=C/c3ccco3)C(=N)N12`: the inhibition is 103% (active). Next, `CC(O)c1nc2c(c(=O)n(C)c(=O)n2C)n1C` (configuration not stated): -1.58%; `COC(=O)c1cccc(NS(C)(=O)=O)c1`: -15.1%; `CC(C)(C)n1cnnc1Sc1ccc([N+](=O)[O-])cn1`: 2.83%.

`O=C(O)CC12CC3CC(C1)CC(n1ncc(NCc4ccc(F)cc4)c(Cl)c1=O)(C3)C2`: the inhibition was 16.2%. Take `Cc1cc(=O)n2[nH]c(-c3sccc3-n3c(C)ccc3C)cc2n1`: the inhibition is 50.6% (active). In the case of `CC(C)Cc1nnc(NC(=O)CCC(=O)Nc2ccc3cn[nH]c3c2)s1`, the inhibition was 32.1%.

For `O=S(=O)(/C=C/c1ccccc1)NCCc1ccccn1`, the inhibition is 70% (active). With `COc1ccc2nc(Nc3nc4cc5c(cc4s3)OCCO5)sc2c1`, the inhibition was -76.2%. Next, `Cc1cc(-c2nc(C)c(-c3nnc(SCC(=O)Nc4ccccc4)n3C)s2)no1`: 3.26%; `C=C(C)COc1ccc(-c2nc(N)ncc2-c2ccccc2OC)c(O)c1`: 19.2%; `CN(C)c1nc(=Nc2cccc(Cl)c2)ss1`: 13.4%. Next, `O=C(N/N=C/c1ccccn1)c1cccnc1`: -27.9%; `Cc1cccc(NC(=O)CSc2nnc(CCNC(=O)OC(C)(C)C)o2)c1C`: -10.6%; `CC(=O)N1C(=O)/C(=C2\SC(=S)N(NC(=O)c3ccc(O)cc3)C2=O)c2ccccc21`: 94.5% (active).

In the case of `COc1ccc2c(CC(=O)OCC(=O)NC(N)=O)coc2c1`, the inhibition is 8.39%. In the case of `FC(F)(F)c1cccc(Nc2ncnc3ccccc23)c1`, the inhibition was -37.6%. To `CCCc1nc2c(c(=O)c3ccccc3n2C)c(=O)n1-c1cc(C)cc(C)c1` belongs 5.11%; to `COc1ccccc1Cn1c(CO)nc2ccccc21`, 7.12%; to `CC(NCc1ccccc1OC1CCCC1)c1ccccc1` (configuration not stated), -3.22%. On to `Cn1cnc(S(=O)(=O)Nc2ccc3c(c2)OCCO3)c1`, for which the inhibition is -2.52%. Next, `O=C(Cc1ccccc1)NCc1ccc(F)cc1`: -0.05%. Next, `COC(=O)/C=C\C(=O)Nc1cccc([N+](=O)[O-])c1`: 64.5% (active). Next, `CCOC(=O)c1sc2nc(CSc3ccccc3)[nH]c(=O)c2c1C`: -3.55%.

In the case of `Cc1ccc(SCC(=O)c2sc(-c3ccccc3)nc2C)cc1`, the inhibition was 12%. With `O=C(C1=C(O)C(=O)N(Cc2ccccc2)C1c1ccco1)c1ccco1` (configuration not stated), the inhibition was 24.5%. Next, `O=[N+]([O-])c1cccc(-c2nnc3c4ccccc4c4ccccc4n23)c1`: 20.8%; `COc1ccc(N2C(=O)CC(Sc3n[nH]c(-c4ccc(C)cc4)n3)C2=O)cc1` (configuration not stated): 36%.

For `COc1ccc2c(CN3CCN(S(=O)(=O)c4cccs4)CC3)cc(=O)oc2c1`, the inhibition is -3.37%. Next, `COc1ccc(C(=O)OCC(=O)c2ccc(C)c(S(=O)(=O)N3CCOCC3)c2)cc1OC`: -9.99%; `Cc1ccc(Cc2cnc(NC(=O)/C(C#N)=C/c3ccc(-c4cccc([N+](=O)[O-])c4)o3)s2)cc1`: 24.9%; `O=c1oc2ccccc2cc1-c1csc(Nc2ccc(O)cc2)n1`: 101% (active). To `O=c1c(-c2ccccc2)coc2cc(O)ccc12` belongs 3.79%.

`C=CCn1c(SCC(=O)Nc2nc3ccccc3s2)nnc1-c1ccccc1O`: the inhibition is 8.54%. Take `O=c1[nH]c(=S)[nH]c2[nH]c(=S)[nH]c12`: the inhibition is 95.1% (active).

On to `c1ccc(C2=Nc3cccc4cccc(c34)N2)cc1`, for which the inhibition is 37%. Regarding `CN(C)CCCNC(=O)c1ccc2[nH]c3ccccc3c2c1`, the inhibition is 3.04%. With `FC(F)(F)c1ccc(-n2cn[nH]c2=S)cc1`, the inhibition is -8.38%. As to `Cc1ccc(-c2cc(C(=O)NN)n[nH]2)o1`, the inhibition is 11.3%.

As to `Cc1cccc(COc2ccccc2/C=N/Nc2ccc([N+](=O)[O-])cc2)c1`, the inhibition is 1.32%. Next, `Cc1nnc(N/N=C/c2cccs2)[nH]c1=O`: -2.37%; `Oc1c(Cl)cc(Cl)c(Cl)c1Cc1c(O)c(Cl)cc(Cl)c1Cl`: 104% (active); `CCN(CC)c1ccc(/C=N/NC(=O)c2cnccn2)c(O)c1`: 15.6%.

As a reminder, the inhibition is the relative decrease from the control value, in per cent.
